Data on 32 molecules can be found in ChEMBL document CHEMBL3433997, “St. Jude Leishmania screening dataset” (2016).

Type in all cases: functional
Assay [1] deals with Solute carrier family 2, facilitated glucose transporter member 1 (Homo sapiens) (UniProt P11166). The experiment in a line: ST_JUDE_LEISH: Cytotoxicity at 2uM final concentration against transgenic Leishmania Mexicana promastigotes LmGLUT1 that are glucose transport deficient and complemented with the human glucose transporter GLUT1. Activity is measured by DNA content using SYBR green in vitro.

Assay [2] concerns the target Hexose transporter 1 (Plasmodium falciparum) (UniProt O97467). Nature of the assay: ST_JUDE_LEISH: Cytotoxicity at 2uM final concentration against transgenic Leishmania Mexicana promastigotes LmPfHT that are glucose transport deficient and complemented with the Plasmodium falciparum hexose transporter. Activity is measured by DNA content using SYBR green in vitro.
Assay [3] concerns the target Glucose transporter (Leishmania mexicana) (UniProt O61059). Nature of the assay: ST_JUDE_LEISH: Cytotoxicity at 2uM final concentration against transgenic Leishmania Mexicana promastigotes LmGT2 that are glucose transport deficient and complemented with the L. Mexicana glucose transporter 2. Activity is measured by DNA content using SYBR green in vitro.

Sequence of Solute carrier family 2, facilitated glucose transporter member 1 (Homo sapiens) (P11166 whole entry): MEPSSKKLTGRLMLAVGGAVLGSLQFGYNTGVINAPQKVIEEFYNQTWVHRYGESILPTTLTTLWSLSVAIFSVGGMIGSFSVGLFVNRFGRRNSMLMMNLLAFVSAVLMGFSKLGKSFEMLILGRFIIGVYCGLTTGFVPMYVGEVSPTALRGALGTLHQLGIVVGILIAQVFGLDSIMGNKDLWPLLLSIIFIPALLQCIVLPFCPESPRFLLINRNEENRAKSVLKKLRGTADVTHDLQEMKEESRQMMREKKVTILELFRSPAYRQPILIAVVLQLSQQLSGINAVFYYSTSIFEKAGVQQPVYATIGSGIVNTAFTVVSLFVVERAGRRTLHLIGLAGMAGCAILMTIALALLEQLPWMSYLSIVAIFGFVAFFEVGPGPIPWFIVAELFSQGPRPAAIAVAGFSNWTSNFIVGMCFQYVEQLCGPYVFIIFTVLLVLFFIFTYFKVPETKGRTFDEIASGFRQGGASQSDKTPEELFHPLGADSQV

Turning to `Cc1ccc2c(N/N=C/c3ccccc3[N+](=O)[O-])cc(C)nc2c1`, the inhibition – broadly, the relative decrease from the control value, in per cent – is 2.06% in assay [1], -5.28% in assay [2] and 1.01% in assay [3].
Take `O=C(Nc1cccc(-c2ccc(-c3nc4cc(F)ccc4[nH]3)cc2)c1)Nc1ccc(Cl)c(Cl)c1`: the inhibition in assay [1] worked out at 5.5%; in assay [2] it was 2.93%; in assay [3], 5.84%.
For the molecule `CCCCCCNc1c2ccccc2nc2ccccc12`, the inhibition in assay [1] was 4.99%; in assay [2], 9.27%; in assay [3], 3.25%.
Regarding `CCCN1CCN(CCCNc2c3ccccc3nc3ccccc23)CC1`, the inhibition in assay [1] came out at 73.1%; in assay [2], 78.2%; in assay [3] it was 65.1%.
The like results for `c1ccc(-c2nc(Nc3nc4ccccc4[nH]3)[nH]c2-c2ccccc2)cc1` were, in that order, 10.8%, 6.74% and 4.43%.
The corresponding values for `O=C(/C=C/c1ccc(-c2nc3ccc(Cl)cc3[nH]2)cc1)NC1CCN(Cc2ccccc2)CC1` are 1.24%, 1.66% and 3.7%.
The like results for `C=CCNS(=O)(=O)c1ccc(NC(=O)C(C)Oc2ccc([N+](=O)[O-])cc2)cc1` (stereo unspecified) were, in that order, 1.52%, 1.56% and -0.8%.
For `CC(C)(C)OC(=O)C1CCCN(Cc2ccc(-c3cccc(-c4nc5ccccc5[nH]4)c3)cc2)C1` (stereo unspecified), the inhibition was determined as 3.21% in assay [1], 3.25% in assay [2] and 0.78% in assay [3].
The corresponding values for `CCOc1ccc2c(=NN=Cc3cc(OC)c(OC)c(OC)c3)cc(C)[nH]c2c1` are 2.5%, 1.22% and -0.3%.
The corresponding values for `O=C1OC2(CCN(C(=O)c3ccc(-n4cnnn4)cc3)CC2)CN1Cc1ccc(Cl)c(Cl)c1` are 2.26%, 3.05% and 5.35%.
The like results for `O=C(Nc1ccc(Cn2ncc(N3CCNCC3)c(Cl)c2=O)cc1)Nc1ccc(-c2ccccc2)cc1` were, in that order, 4.36%, 2.78% and -0.78%.
With `C[C@@H](C(=O)N1CCOCC1)N1CC[C@H](NS(=O)(=O)c2ccc3ccnc(N)c3c2)C1=O`, the inhibition in assay [1] is -1.02%; in assay [2] it was -1.24%; in assay [3] it was -4.28%.
`COc1ccc(CNc2nccc3ccc(-c4ccc5nccn5c4)cc23)cc1`: the inhibition was 1.79% in assay [1], 0.03% in assay [2] and -1.93% in assay [3].
The corresponding values for `CCOC(=O)c1ccc(NC(=O)N[C@@H](Cc2ccccc2)C(=O)NC2CCN(Cc3ccc(OCCCN(C)C)cc3)C2)cc1` (stereo partly specified) are -0.91%, 0.74% and 0.98%.
Turning to `COc1ccc2nc3cc(Cl)ccc3c(NCCO)c2c1`, the inhibition in assay [1] is 2.8%; in assay [2] it was -1.06%; in assay [3], 2.4%.
On to `Cc1[nH]c(C)c(-c2ccc(OCc3ccc(F)cc3)cc2)c(=O)c1Cl`, for which the inhibition is -0.65% in assay [1], -0.27% in assay [2] and -1.77% in assay [3].
For `CCOc1cc2ncnc(Nc3ccc(OCc4ccccc4OC)c(OC)c3)c2cc1OCC`, the inhibition in assay [1] worked out at 5.01%; in assay [2], 2.81%; in assay [3], 0.35%.
The corresponding values for `COc1ccc2ccc(F)c(CC(=O)N3CCOC(CNCc4cccc(-c5ccsc5)n4)C3)c2n1` (stereo unspecified) are 6.96%, 6.66% and 4.23%.
The corresponding values for `O=C(Nc1ccc(-c2cccc(-c3nc4cc(F)ccc4[nH]3)c2)cc1)Nc1ccc(Cl)c(Cl)c1` are 3.29%, 1.92% and 3.36%.
The corresponding values for `Cc1ccc(CNC(=O)c2ccc(CN3CCCN(Cc4ccsc4)CC3)cc2)cc1` are 1.42%, 0.79% and 2.87%.
On to `O=C(NC1CCCCC1)N(Cc1cccc(-c2ccc(CNCc3ccc4c(c3)OCO4)cc2)c1)C1CCN(Cc2ccccc2)CC1`, for which the inhibition is 8.67% in assay [1], 5.99% in assay [2] and 3.16% in assay [3].
Regarding `Cc1cc(NC(=O)NCCN2CCC(NS(=O)(=O)c3ccc(Br)cc3)C2)c2ccccc2n1` (stereo unspecified), the inhibition in assay [1] was found to be 4.43%; in assay [2] it was 3.86%; in assay [3], 3.49%.
On to `CN(c1ccccc1C(=O)Nc1cc(Cl)ccc1Oc1ccccc1)S(=O)(=O)c1ccccc1`, for which the inhibition amounted to 5.06% in assay [1], 4.53% in assay [2] and 3.66% in assay [3].
`COc1c(C2CCN(CCCCNC(=O)c3ccc(-c4ccc(Cl)cc4)c(OCC(N)=O)c3)CC2)ccc2c1CCCC2`: the results for the inhibition in assay [1], in assay [2] and in assay [3] were 4.52%, 3.3% and 5.11%, respectively.
Turning to `CCOc1cc(C(=O)Nc2cccnc2)cc(Br)c1OCCC(C)C`, the inhibition in assay [1] is 1.25%; in assay [2] it was -2.07%; in assay [3] it was -0.8%.
The corresponding values for `CCNc1cc(C(=O)N[C@@H](Cc2ccccc2)[C@H](O)CN[C@H]2CCc3ccccc32)cc(N2CCCC2=O)c1` are 1.96%, 1.74% and 2%.
The like results for `OC(CNCc1ccccc1OCc1ccccc1)c1cccc(C(F)(F)F)c1` (stereo unspecified) were, in that order, 15.1%, 11.6% and 10.8%.
The corresponding values for `CN1CCCC(CN2CCN(Cc3ccc(-c4ccc(-c5nc6ccccc6[nH]5)cc4)cc3)CC2)C1` (stereo unspecified) are 13%, 15.9% and 7.8%.
Take `Cn1cc(C2CCN(CCCCNC(=O)c3ccc(C(=O)Nc4ccc(C#N)cc4)cc3)CC2)c2ccccc21`: the values for the inhibition in assay [1], in assay [2] and in assay [3] were 9%, 7.5% and 7%, respectively.
The like results for `O=C(/C=C/c1ccc(Cl)c(Cl)c1)NCCCCCN1CCC(CCNC(=O)/C=C/c2ccc(Cl)c(Cl)c2)CC1` were, in that order, 1.63%, -0.93% and 0.87%.
For the molecule `CCCN(CCC)CCCOc1ccc(C(=O)c2c(-c3ccc(OCCCN(CCC)CCC)cc3)oc3ccc(Cl)cc23)cc1`, the inhibition amounted to 70.8% in assay [1], 49.3% in assay [2] and 31.1% in assay [3].
As to `O=C(Nc1ccc(Cl)cc1)c1cccc2nc(C(F)(F)F)[nH]c12`, the inhibition in assay [1] worked out at 9.28%; in assay [2] it was 9.14%; in assay [3] it was 5.94%.
